Compounds with a hit are over-represented: about 2.3% of the library has one in this group of screens.
M1 ag: human M1 muscarinic receptor agonists, primary screen, Fluo-8 calcium fluorescence, CHO-K1 cells, HTS; activation, % at 3 µM; hit rate 0.33% among 360,000; Muscarinic acetylcholine receptor M1 (Homo sapiens), P11229; CHO-K1 hM1, agonist mode; 0% DMSO, 100% acetylcholine EC100;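 active means activation above the run's mean compound activation plus 3 SD, cut at about 16% in these data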;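 further: peak over basal fluorescence ratio within a 140 s kinetic read after compound addition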
Target sequence (P11229 whole entry, looked up): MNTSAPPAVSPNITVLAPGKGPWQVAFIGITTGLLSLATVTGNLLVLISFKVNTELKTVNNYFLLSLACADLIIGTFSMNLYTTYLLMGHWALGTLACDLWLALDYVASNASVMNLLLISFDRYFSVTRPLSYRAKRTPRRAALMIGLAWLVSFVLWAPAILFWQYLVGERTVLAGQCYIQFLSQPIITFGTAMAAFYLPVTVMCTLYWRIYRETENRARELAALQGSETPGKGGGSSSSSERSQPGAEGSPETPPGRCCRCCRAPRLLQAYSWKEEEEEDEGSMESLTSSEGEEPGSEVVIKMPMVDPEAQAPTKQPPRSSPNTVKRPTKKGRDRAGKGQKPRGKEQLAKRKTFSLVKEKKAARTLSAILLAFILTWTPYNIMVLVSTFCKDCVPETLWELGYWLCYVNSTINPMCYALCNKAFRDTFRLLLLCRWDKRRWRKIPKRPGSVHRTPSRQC
M1 ag parental: counter-screen for M1 agonists: effect in parental CHO-K1 cells | hit rate 0.48% among 360,000 | activation, % at 3 µM | Fluo-8 calcium fluorescence; scaled to maximal ATP response, vehicle zero; in the data active means activation above about 15%;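 further: untransfected CHO-K1 host cells lacking M1 receptor as counterscreen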
CHRM1 antagonist: human M1 muscarinic receptor antagonists, primary screen, CHO-K1 cells, Fluo-8 calcium fluorescence, 1536-well | CHO-K1 hM1, ACh EC80 antagonist | hit rate 1.3% among 360,000 | inhibition, % at 3 µM | Muscarinic acetylcholine receptor M1 (Homo sapiens), P11229;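 active means percent inhibition above its own plate's cutoff, namely the mean of that plate's compound wells plus 3 SD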;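 further: peak over basal fluorescence ratio during 140 s after agonist addition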
CHO-K1 Ca PAM: nonselective calcium activators in parental CHO-K1 cells, primary screen, counter-screen for M1 PAM project, cell-based, Fluo-8 calcium fluorescence, full deck, 1536-well; activation, % at 3 µM; hit rate 0.02% among 360,000; ATP EC20; 0% at ATP EC20, 100% at ATP max;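 active means activation above the run cutoff, the mean activation of all test compounds plus 3 SD, cut at about 40% in these data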;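 further: peak over basal fluorescence ratio in a 140 s read after ATP addition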
CHO-K1 Ca antag: nonselective inhibitor or artifact in parental CHO-K1 cells; AID 602250; ATP-induced calcium, Fluo-8 fluorescence; inhibition, % at 3 µM; hit rate 0.6% among 360,000;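 active means inhibition above a per-plate cutoff, the plate's mean sample inhibition plus 3 SD, cut at about 24% in these data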
M1 PAM: human M1 muscarinic receptor positive allosteric modulators, primary screen, CHO-K1 cells, Fluo-8 calcium fluorescence, 1536-well; hit rate 0.088% among 360,000; AID 588819, 2011; CHO-K1 hM1, ACh EC20; 0% = ACh EC20, 100% = maximal ACh; activation, % at 3 µM; Muscarinic acetylcholine receptor M1 (Homo sapiens), P11229; in the data active means activation above about 19%, passing the limit was not always enough
Numbers stand for hits; i = inactive; nt = no result shown.

SMILES	M1 ag	M1 ag parental	CHRM1 antagonist	CHO-K1 Ca PAM	CHO-K1 Ca antag	M1 PAM
O=[N+]([O-])c1ccc(N2CCC(O)CC2)nc1	i	i	i	i	29	i
CCOC(COC(=O)c1ccccc1C(=O)O)c1ccccc1 (stereo unspecified)	i	i	i	i	i	i
O=C(C1CC(=O)N(C2CCCC2)C1)N1CCN(c2ccccc2)CC1 (stereo unspecified)	i	i	i	i	60	i
Cc1oc(-c2ccc(Cl)cc2)nc1CN1CCCC(C(=O)NC2CC2)C1 (stereo unspecified)	i	i	i	i	i	i
Cc1ccc(S(=O)(=O)NCCc2ccncc2)cc1C	i	17.9	i	i	i	i
CC/C(=N\NC(=O)CSCc1ccc(Cl)cc1)c1ccc2c(c1)OCCO2	i	i	i	i	28	i
O=C(CN1CCN(CC(=O)c2ccc(Cl)cc2)CC1)c1ccc(Cl)cc1	i	i	i	i	i	i
Cc1ccc(OCCCCNC2CCCC(C)C2C)c(C)c1 (stereo unspecified)	i	i	48	i	i	i
CC1=C(C(=O)N2CCCCCC2)CC(CC(=O)NCCN2CCOCC2)C(=O)N1CCC1=CCCCC1 (stereo unspecified)	nt	i	nt	i	i	nt
COc1cc2[nH]c(=O)n(CCCC(=O)N3CC=C(c4ccccc4)CC3)c(=O)c2cc1OC	i	i	32	i	i	i
S=c1sscc1-c1ccccc1	i	i	i	i	i	i
CCN(c1ccccc1)S(=O)(=O)c1cccc(C(=O)OCC(=O)c2c(N)n(C)c(=O)n(C)c2=O)c1	i	i	i	i	i	i
CC(=NNC(=S)N1CCN(c2ccccn2)CC1)c1nccs1	i	i	i	i	i	i
COc1ccc(-c2oc(NC(=O)CCl)c(C#N)c2-c2ccc(OC)cc2)cc1	i	i	46	i	i	i
CC(C)c1ccc(C(=O)N2CCCC(c3cc(C(=O)Nc4ccc5c(c4)OCO5)no3)C2)cc1 (stereo unspecified)	i	i	i	i	i	i
CCCC(O)(CCN1CCCCC1)c1ccc(OCC)cc1 (stereo unspecified)	i	i	i	i	i	i
CC1NC(=O)c2cc3ccccc3cc2-n2c1nc1ccccc1c2=O (stereo unspecified)	i	i	i	i	i	i
CCc1ccccc1NC(=O)CCC(=O)N1CCN(C(C)=O)CC1	i	i	i	i	i	i
CCCCC(=O)N(C)c1c(C)nc2ccc(C(=O)Nc3cccc(NS(C)(=O)=O)c3)cn12	i	i	i	i	i	i
Cn1cc(Cc2ccc(C(=O)N3CCOCC3)cn2)c2ccccc21	i	i	i	i	i	i
CCN1C/C(=C/c2ccc(OC)c(O)c2)C(=O)/C(=C/c2ccc(OC)c(O)c2)C1	i	i	i	i	i	i
C=CCSc1nc2sc3c(c2c(=O)n1-c1ccccc1)CCN(C)C3	i	i	36.9	i	i	i
Cc1ccc(-n2sc3cc(F)ccc3c2=O)c(C)c1	18	i	i	i	i	i
CCN(CC)CCNC(=O)C1(c2ccccc2)CCCCC1	i	i	40	i	i	i
OC(CNCc1ccccc1)(c1ccccc1)c1ccccc1	i	15	i	i	i	i
SMILES	M1 ag	M1 ag parental	CHRM1 antagonist	CHO-K1 Ca PAM	CHO-K1 Ca antag	M1 PAM
CN(CCc1cn[nH]c1)Cc1nc(C(c2ccccc2)c2ccccc2)no1	i	i	i	i	i	i
CCc1nc2ccc(C(=O)NCc3ccccc3OC)cn2c1N(CC)CCOC	i	i	i	i	i	i
COCCNC(=O)C1CCCN(S(=O)(=O)c2c(C)noc2/C=C/c2cccs2)C1 (stereo unspecified)	i	i	i	i	i	i
Nc1nc(N)c(N=O)c(Nc2ccc(Cl)c(Cl)c2)n1	nt	i	nt	53	i	nt
CC1=C(C(=O)N(C(C)C)C(C)C)CC(CC(=O)NCCN2CCOCC2)C(=O)N1CCCN1CCCC1=O (stereo unspecified)	i	i	i	i	26	i
S=C1N(c2ccccc2)C(c2ccc(Cl)cc2)N2CCCN12 (stereo unspecified)	i	i	96	i	i	i
CN(CC(=O)Nc1cccc(S(=O)(=O)N2CCOCC2)c1)CC(=O)Nc1ccc(Cl)c(C(F)(F)F)c1	i	i	41.9	i	i	i
O=C(CN1C(=O)CSc2ccc(S(=O)(=O)N3CCOCC3)cc21)NCCCN1CCOCC1	i	i	i	i	i	i
COC(=O)c1ccc(/C=C/C(=O)OCC(=O)Nc2sccc2C(N)=O)cc1	i	16	47	i	i	i
c1ccc(CN2CCC3CC2c2c3cccc2N2CCOCC2)cc1 (stereo unspecified)	i	i	i	i	i	i
Cc1cc(S(=O)(=O)N2CCN(c3ccc(F)cc3)CC2)ccc1-n1cnnn1	i	i	i	i	i	i
CCOC(=O)CSc1nc2sc3c(c2c(=O)n1C1CCCCC1)CCN(C)C3	i	i	24.2	i	i	i
COc1ccc(NC(=O)CCN2CCN(S(=O)(=O)c3ccc(Br)cc3)CC2)cc1	i	i	i	i	i	i
Cc1cc(C(=O)CSc2nc3ccccc3c(=O)[nH]2)c(C)n1CC1CCCO1 (stereo unspecified)	i	17.3	i	i	23.7	i
COc1cccc(-c2c(C(=O)N/N=C(\C)c3ccc(Cl)s3)nnn2-c2nonc2N)c1	22	i	i	i	i	i
COc1cc(C(=O)Nc2cccc(-n3cnnn3)c2)cc(OC)c1OC	i	i	i	i	i	i
O=C(Nc1ccc(S(=O)(=O)N2CCCC2)cc1)C1CCN(S(=O)(=O)c2ccc(F)cc2)CC1	17.3	i	i	i	i	i
CC(C)C(NC(=O)OCc1ccccc1)C(=O)NC(Cc1ccc(O)cc1)C(=O)O (stereo unspecified)	i	i	i	i	i	i
O=C(O)c1ccccc1C(=O)Nc1ccc(Br)c(C(F)(F)F)c1	i	i	i	i	i	i
CCCc1nc(Cl)c(C#N)c2c1CCCC2	22	i	i	i	i	i
CNS(=O)(=O)c1ccc(NC(=O)C2c3ccccc3Oc3ccccc32)cc1	i	i	i	i	i	i

High-throughput results as filed in PubChem BioAssay.
